Results filed as inconclusive are left out. Values without a mark were called inactive. The source made the active and inactive calls. Calls follow the shape of the full dose curve. Residues, ends and D or L forms follow the SMILES beside them.
Biological target: Acetylcholinesterase (Homo sapiens) (UniProt P22303)
Experiment: Acetylcholinesterase (AChE) small molecule antagonists: fluorescence cell-based qHTS assay (AID 1347398); also: nearly all actives have a fitted effect of over 50% in size
Conditions: SH-SY5Y cells; Potency: AChE activity; outcome: AChE activity; series mostly up to 115 µM; activity change, negative = inhibition: at the top concentration
In short: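 Thiocholine generated from acetylthiocholine by SH-SY5Y cell AChE is detected with Thiolite Green (Ex/Em 490/520 nm) after 40 min at room temperature, following 30 min compound pretreatment at 37 C.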
% is scaled to controls: 0 for no effect and ±100 for the full control effect.

Acetylcholinesterase (Homo sapiens), sequence (P22303 whole entry, looked up): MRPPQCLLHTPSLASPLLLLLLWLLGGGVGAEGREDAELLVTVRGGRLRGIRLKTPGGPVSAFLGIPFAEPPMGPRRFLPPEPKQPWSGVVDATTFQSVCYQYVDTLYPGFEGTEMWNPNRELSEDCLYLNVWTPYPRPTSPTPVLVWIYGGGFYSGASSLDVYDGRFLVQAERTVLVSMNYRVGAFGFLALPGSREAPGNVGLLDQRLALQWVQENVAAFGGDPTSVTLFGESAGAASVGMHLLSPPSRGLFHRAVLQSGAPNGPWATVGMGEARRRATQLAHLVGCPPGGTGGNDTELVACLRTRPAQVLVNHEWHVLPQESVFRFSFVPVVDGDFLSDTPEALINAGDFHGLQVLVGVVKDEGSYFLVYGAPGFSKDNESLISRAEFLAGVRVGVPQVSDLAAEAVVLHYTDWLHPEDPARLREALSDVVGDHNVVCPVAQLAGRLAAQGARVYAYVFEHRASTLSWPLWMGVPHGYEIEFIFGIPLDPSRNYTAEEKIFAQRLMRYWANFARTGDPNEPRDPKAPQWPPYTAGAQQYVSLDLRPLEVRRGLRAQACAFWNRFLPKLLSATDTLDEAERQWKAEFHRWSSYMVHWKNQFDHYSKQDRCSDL

SMILES | activity change, negative = inhibition | Potency | outcome
O=C(c1ccccc1)c1ccc(O)cc1 | 4.87% | – | –
O=[N+]([O-])c1cccc(S(=O)(=O)O)c1 | 16.1% | – | –
CC(COC(=O)c1ccccc1)OC(=O)c1ccccc1 (stereo not given) | -23.5% | – | –
O=C(O)[C@H](O)[C@@H](O)[C@H](O[C@@H]1O[C@H](CO)[C@H](O)[C@H](O)[C@H]1O)[C@H](O)CO | 10.2% [at 53.7 µM] | – | –
COC(=O)CC(=O)OC | – | inactive | –
CC(C)NC(=O)NC(C)C | 2.18% | – | –
O=C(O)CC(=O)C(=O)O | 2.49% | – | –
Cc1cc(NC(=O)C2=C(O)c3ccccc3S(=O)(=O)N2C)no1 | 1.52% [at 53.7 µM] | – | –
C[C@]12C(=O)OC(=O)[C@H]1[C@H]1C=C[C@@H]2C1 | 0.284% | – | –
CC(=O)Nc1ccc(C)c(Cl)c1 | -0.0888% | – | –
CCC(=O)OC(C)c1ccccc1 (stereo not given) | 0.205% | – | –
CCCCCCCCC/C=C/CC1CC(=O)OC1=O (stereo not given) | – | inactive | –
CCCCCCCCCCCC(=O)OCC(C)OC(=O)CCCCC(=O)O (stereo not given) | -10.2% [at 53.7 µM] | – | –
Nc1nc2ccccc2[nH]1 | -23.2% | – | –
CCOc1cc(NC(C)=O)ccc1C(=O)OC | -4.15% [at 53.7 µM] | – | –
C=CC(C)(C)CC(=O)OC | -0.408% | – | –
N[C@H](Cc1c[nH]c2ccccc12)C(=O)O | 2.81% | – | –
CC(C)(C)C(=O)CC(=O)C(C)(C)C | 1.41% | – | –
N/C(=N\N=C\c1ccc(Cl)cc1)N/N=C/c1ccc(Cl)cc1 | 0.395% [at 53.7 µM] | – | –
CC(=O)N(CC(O)CN(C(C)=O)c1c(I)c(C(=O)NCC(O)CO)c(I)c(C(=O)NCC(O)CO)c1I)c1c(I)c(C(=O)NCC(O)CO)c(I)c(C(=O)NCC(O)CO)c1I (stereo not given) | 6.4% [at 53.7 µM] | – | –

SMILES | activity change, negative = inhibition | Potency | outcome
C=C(C)[C@H]1CC=C(C)C(=O)C1 | – | inactive | –
OC[C@H]1O[C@@H]2O[C@H]3[C@H](O)[C@@H](O)[C@@H](O[C@H]4[C@H](O)[C@@H](O)[C@@H](O[C@H]5[C@H](O)[C@@H](O)[C@@H](O[C@H]6[C@H](O)[C@@H](O)[C@@H](O[C@H]7[C@H](O)[C@@H](O)[C@@H](O[C@H]1[C@H](O)[C@H]2O)O[C@@H]7CO)O[C@@H]6CO)O[C@@H]5CO)O[C@@H]4CO)O[C@@H]3CO | – | inactive | –
CN1CCC(=C2c3ccccc3C=Cc3ccccc32)CC1 | 8.28% [at 53.7 µM] | – | –
CC(=O)O[C@@]12CO[C@@H]1C[C@H](O)[C@@]1(C)C(=O)[C@H](O)C3=C(C)[C@@H](OC(=O)[C@H](O)[C@@H](NC(=O)OC(C)(C)C)c4ccccc4)C[C@@](O)([C@@H](OC(=O)c4ccccc4)[C@H]21)C3(C)C | -0.656% [at 53.7 µM] | – | –
O=C(O)c1ccccc1[N+](=O)[O-] | 5.71% | – | –
C=CC(=O)Nc1cc2c(Nc3ccc(F)c(Cl)c3)ncnc2cc1OCCCN1CCOCC1 | -0.882% [at 53.7 µM] | – | –
OC[C@H]1O[C@@H](n2cnc3c(=S)nc[nH]c32)[C@H](O)[C@@H]1O | 10.1% [at 53.7 µM] | – | –
Cc1c(Nc2ncccc2C(=O)O)cccc1C(F)(F)F | 13.3% [at 53.7 µM] | – | –
CCc1nccnc1CC | 3.3% [at 23.8 µM] | – | –
CC1COc2ccccc2N1C(=O)C(Cl)Cl (stereo not given) | – | inactive | –
C[C@@H](CN1CC(=O)NC(=O)C1)N1CC(=O)NC(=O)C1 | -2.72% [at 53.7 µM] | – | –
CC(C)(C)C1CCCCC1O (stereo not given) | 2.72% | – | –
CCOc1ccccc1OCC1CNCCO1 (stereo not given) | – | – | inactive
C=CCOC(=O)CCCCCC | -0.499% | – | –
CCCCCCCCCC=O | -4.01% | – | –
C[N+]1(C)[C@@H]2CC(OC(=O)[C@H](CO)c3ccccc3)C[C@H]1[C@@H]1O[C@@H]12 (stereo not given in full) | 0.372% [at 53.7 µM] | – | –
O=C(NS(=O)(=O)/C=C/c1ccccc1)c1ccc(F)cc1Cl | 2.22% | – | –
CCC(C)n1ncn(-c2ccc(N3CCN(c4ccc(OC[C@H]5CO[C@](Cn6cncn6)(c6ccc(Cl)cc6Cl)O5)cc4)CC3)cc2)c1=O (stereo not given in full) | 5.14% [at 53.7 µM] | – | –
COC(=O)[C@H](Cc1ccccc1)NC(=O)[C@@H](N)CC(=O)O (H-Asp-Phe-OMe) | – | inactive | –
CCCCN1C[C@H](O)[C@@H](O)[C@H](O)[C@H]1CO | 2.33% [at 53.7 µM] | – | –

Source: PubChem BioAssay (Tox21)
